Experiment [1] in a line: ATG_TAL_CIS: Attagene CIS-FACTORIAL HepG2 Assay for human TAL Basal Promoter (AID 2282966).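 Also: background control endpoint measuring basal TAL promoter reporter mRNA not a specific factor.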 Particulars: HepG2 Attagene cis-factorial TAL promoter reporter; actives raise or lower the signal. The method, boiled down: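 HepG2 cells transiently transfected with multiplexed cis-promoter reporter units, dosed 24 h. Reporter mRNA quantified by RT-PCR, 6-FAM labelling, HpaI digestion and capillary electrophoresis; TAL basal promoter serves as background control, fitted bidirectionally versus DMSO.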

A short description of experiment [2]: ATG_TGFb_CIS: Attagene CIS-FACTORIAL HepG2 Assay for human Transforming Growth Factor (TGF) (AID 2282967). The conditions noted are these: HepG2 Attagene CIS TGFb reporter, mRNA transcription; actives raise or lower the signal. The method, boiled down:
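Transient MRTU transfection of HepG2 (FuGene 6). Dose 24 h. TriZol RNA, oligo(dT) RT, PCR, 6-FAM primer extension, HpaI cut, CE. Bidirectional fit, DMSO = baseline.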

The nature of experiment [3]: ATG_VDRE_CIS: Attagene CIS-FACTORIAL HepG2 Assay for human Vitamin D Receptor Element (VDRE) (AID 2282968). The conditions noted are these: HepG2 VDRE cis-reporter transcription, actives raise or lower the signal. The method, boiled down:
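In transiently transfected HepG2 liver cells, gain or loss of reporter mRNA after 24 h exposure is scored relative to DMSO, using fluorescence detection by capillary electrophoresis of RT-PCR products.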

Experiment [4] deals with Estrogen receptor (Homo sapiens) (UniProt P03372). The experiment in a line: ATG_ERa_TRANS: Attagene TRANS-FACTORIAL HepG2 Assay for human Estrogen Receptor alpha (ERa) (AID 2282970; active = hit-call score of the fitted dose curve at least 0.9, where 1 is the maximum). Particulars: HepG2 Attagene TRANS ERa GAL4 reporter, mRNA. The method, boiled down:
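HepG2 cells transiently transfected with multiplexed GAL4-UAS reporter units read out chimeric NR-Gal4 activity. After 24 h compound exposure, reporter mRNA was quantified by RT-PCR, 6-FAM labeling, HpaI digestion and capillary electrophoresis, relative to DMSO.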

Experiment [5] deals with X-box-binding protein 1 (Homo sapiens) (UniProt P17861). Briefly: ATG_Xbp1_CIS: Attagene CIS-FACTORIAL HepG2 Assay for human X-box Binding Protein 1 (XBP1) (AID 2282972). Particulars: HepG2 XBP1 cis-element reporter, Attagene multiplex; actives raise or lower the signal. The method, boiled down: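 Fluorescence-labelled cDNA fragments from reporter transcripts, separated by capillary electrophoresis, give the signal. Source: HepG2 cells transfected with promoter-driven reporter units, harvested 24 h post-dose. DMSO served as reference for bidirectional curve fitting.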
Chain of X-box-binding protein 1 (Homo sapiens) (P17861 whole entry, looked up, the tested form may be a part): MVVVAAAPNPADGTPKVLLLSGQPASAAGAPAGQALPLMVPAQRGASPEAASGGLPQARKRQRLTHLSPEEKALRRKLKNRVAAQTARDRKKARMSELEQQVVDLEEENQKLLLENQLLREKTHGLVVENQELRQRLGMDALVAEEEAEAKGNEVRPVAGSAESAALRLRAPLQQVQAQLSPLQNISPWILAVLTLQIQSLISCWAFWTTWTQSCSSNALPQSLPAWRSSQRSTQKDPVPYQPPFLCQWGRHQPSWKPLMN

Experiment [6] in a line: ATG_M_19_TRANS: Attagene TRANS-FACTORIAL HepG2 Assay for M19 Transcription Factor (Internal Marker) (AID 2282974; active = hit-call score of the fitted dose curve at least 0.9, where 1 is the maximum). The conditions noted are these: HepG2 Attagene TRANS-FACTORIAL M19 internal marker reporter. The method, boiled down:
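HepG2 cells transiently transfected with multiple GAL4-UAS reporter transcription units were exposed to chemicals for 24 h. Reporter mRNA was read by RT-PCR, 6-FAM primer extension, HpaI digestion and capillary electrophoresis; gain of signal fitted relative to DMSO.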

The nature of experiment [7]: ATG_GAL4_TRANS: Attagene TRANS-FACTORIAL HepG2 Assay for GAL4 (Internal Marker) (AID 2282976; active = hit-call score of the fitted dose curve at least 0.9, where 1 is the maximum). The conditions noted are these: HepG2 Attagene TRANS GAL4 internal marker reporter. The method, boiled down:
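Background-control readout: GAL4-UAS reporter transcript in transiently transfected HepG2 cells after 24 h compound exposure. Measured by RT-PCR, 6-FAM primer extension, HpaI digest and capillary electrophoresis; gain-of-signal fit versus DMSO.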

The target in experiment [8] is Glucocorticoid receptor (Homo sapiens) (UniProt P04150). Briefly: ATG_GR_TRANS: Attagene TRANS-FACTORIAL HepG2 Assay for human Glucocorticoid Receptor (GR) (AID 2282978; active = hit-call score of the fitted dose curve at least 0.9, where 1 is the maximum;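 also: activators score as hits since higher reporter transcript over DMSO is fitted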). The conditions noted are these: HepG2 Attagene TRANS GR reporter, mRNA transcription. The method, boiled down:
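HepG2 cells transiently transfected with multiplexed reporter units in which chimeric NR-GAL4 proteins drive GAL4-UAS reporters; 24 h compound exposure. Reporter mRNA measured by RT-PCR, 6-FAM labelling, HpaI digestion and capillary electrophoresis; gain-of-signal fitted versus DMSO.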

Experiment [9] deals with Hepatocyte nuclear factor 4-alpha (Homo sapiens) (UniProt P41235). The experiment in a line: ATG_HNF4a_TRANS: Attagene TRANS-FACTORIAL HepG2 Assay for human Hepatocyte Nuclear Factor 4 alpha (HNF4a) (AID 2282982; active = hit-call score of the fitted dose curve at least 0.9, where 1 is the maximum). Particulars: HepG2 HNF4a transactivation reporter, mRNA readout. The method, boiled down: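 Transfected HepG2 reporter cells are dosed for 24 h; reporter RNA is reverse-transcribed, amplified, fluorescently labelled and HpaI-digested before CE sizing. Positive-direction fit against DMSO.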
Chain of Hepatocyte nuclear factor 4-alpha (Homo sapiens) (P41235 whole entry, looked up): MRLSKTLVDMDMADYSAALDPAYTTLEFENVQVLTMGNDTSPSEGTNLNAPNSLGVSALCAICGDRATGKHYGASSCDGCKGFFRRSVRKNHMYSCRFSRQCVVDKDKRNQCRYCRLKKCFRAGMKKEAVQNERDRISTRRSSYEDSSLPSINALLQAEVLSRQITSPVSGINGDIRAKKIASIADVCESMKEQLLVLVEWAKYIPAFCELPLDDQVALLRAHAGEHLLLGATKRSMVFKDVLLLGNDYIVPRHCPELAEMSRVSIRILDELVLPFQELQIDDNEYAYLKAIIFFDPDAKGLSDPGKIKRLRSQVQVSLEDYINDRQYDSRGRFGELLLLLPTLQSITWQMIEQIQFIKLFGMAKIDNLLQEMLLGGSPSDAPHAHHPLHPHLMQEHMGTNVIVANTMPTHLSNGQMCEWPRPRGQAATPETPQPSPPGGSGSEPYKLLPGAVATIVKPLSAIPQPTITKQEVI

A short description of experiment [10]: ATG_M_06_TRANS: Attagene TRANS-FACTORIAL HepG2 Assay for M06 Transcription Factor (Internal Marker) (AID 2282983; active = hit-call score of the fitted dose curve at least 0.9, where 1 is the maximum;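 also: reporter transcript level by RT-PCR then capillary electrophoresis fluorescence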). The conditions noted are these: HepG2 Attagene TRANS M06 internal marker reporter. The method, boiled down:
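HepG2 cells transiently transfected with GAL4-UAS multiple reporter units, dosed 24 h. Reporter RNA reverse-transcribed, PCR-amplified, 6-FAM-labeled, HpaI-digested and quantified by capillary electrophoresis; this internal-marker signal fitted upward relative to DMSO.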

Experiment [11] is described as follows: ATG_M_32_TRANS: Attagene TRANS-FACTORIAL HepG2 Assay for M32 Transcription Factor (Internal Marker) (AID 2282984; active = hit-call score of the fitted dose curve at least 0.9, where 1 is the maximum). Particulars: HepG2 Attagene TRANS M32 internal marker reporter. The method, boiled down:
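Using transiently transfected HepG2 cells exposed to test chemicals for 24 h, reporter transcripts are converted to labelled cDNA fragments and quantified by capillary electrophoresis. DMSO defines the activity baseline.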

For experiment [12], the target named is Nuclear receptor subfamily 4 group A member 2 (Homo sapiens) (UniProt P43354). The experiment in a line: ATG_NURR1_TRANS: Attagene TRANS-FACTORIAL HepG2 Assay for human Nuclear Receptor Related Protein 1 (NURR1) (AID 2282985; active = hit-call score of the fitted dose curve at least 0.9, where 1 is the maximum). Particulars: HepG2 Attagene TRANS reporter, mRNA readout. The method, boiled down: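 Cells: HepG2, transiently transfected. Exposure: 24 h. Detection: fluorescence of labelled RT-PCR products separated by capillary electrophoresis; upward fit versus DMSO.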
Chain of Nuclear receptor subfamily 4 group A member 2 (Homo sapiens) (P43354 whole entry, looked up): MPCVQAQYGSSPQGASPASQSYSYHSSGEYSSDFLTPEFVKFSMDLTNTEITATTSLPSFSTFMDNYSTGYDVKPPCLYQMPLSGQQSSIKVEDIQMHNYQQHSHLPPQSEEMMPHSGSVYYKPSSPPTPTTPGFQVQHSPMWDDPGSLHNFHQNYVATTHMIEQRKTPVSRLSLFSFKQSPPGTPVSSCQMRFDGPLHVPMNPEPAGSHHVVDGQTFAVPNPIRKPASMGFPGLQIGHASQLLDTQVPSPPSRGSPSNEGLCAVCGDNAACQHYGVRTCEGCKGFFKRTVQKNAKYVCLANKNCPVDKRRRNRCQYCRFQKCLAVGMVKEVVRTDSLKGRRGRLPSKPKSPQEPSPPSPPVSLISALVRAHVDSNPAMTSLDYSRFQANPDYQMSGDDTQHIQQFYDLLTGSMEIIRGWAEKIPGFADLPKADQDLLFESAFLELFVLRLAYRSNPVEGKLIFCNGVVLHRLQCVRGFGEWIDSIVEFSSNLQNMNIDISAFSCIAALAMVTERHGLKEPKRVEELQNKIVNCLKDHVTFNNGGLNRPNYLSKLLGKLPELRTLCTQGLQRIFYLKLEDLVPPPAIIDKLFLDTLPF

For experiment [13], the target named is Transcriptional activator Myb (Homo sapiens) (UniProt P10242). Briefly: ATG_Myb_CIS: Attagene CIS-FACTORIAL HepG2 Assay for human Myeloblastosis (Myb) Proto-Oncogene Transcription Factor (AID 2282986). Particulars: HepG2 Attagene CIS-FACTORIAL Myb reporter transcription; actives raise or lower the signal. The method, boiled down:
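HepG2 cells were transiently transfected with cis-regulated multiple reporter transcription units reflecting endogenous Myb activity, then exposed to compound for 24 hours. Reporter mRNA was measured by RT-PCR with capillary electrophoresis; bidirectional fitting versus DMSO baseline.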

Experiment [14] deals with Nuclear respiratory factor 1 (Homo sapiens) (UniProt Q16656). The experiment in a line: ATG_NRF1_CIS: Attagene CIS-FACTORIAL HepG2 Assay for human Nuclear Respiratory Factor 1 (NRF1) Orphan Gene (AID 2282987). Particulars: HepG2 NRF1 cis-element reporter, Attagene multiplex; actives raise or lower the signal. The method, boiled down: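 HepG2 cells transiently transfected with multiple reporter transcription units under cis-regulatory promoter control, so endogenous transcription-factor activity is read. After 24 h compound exposure, reporter mRNA quantified by RT-PCR, fluorescent labelling, HpaI digestion and capillary electrophoresis; bidirectional fitting versus DMSO.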
Chain of Nuclear respiratory factor 1 (Homo sapiens) (Q16656 whole entry, looked up): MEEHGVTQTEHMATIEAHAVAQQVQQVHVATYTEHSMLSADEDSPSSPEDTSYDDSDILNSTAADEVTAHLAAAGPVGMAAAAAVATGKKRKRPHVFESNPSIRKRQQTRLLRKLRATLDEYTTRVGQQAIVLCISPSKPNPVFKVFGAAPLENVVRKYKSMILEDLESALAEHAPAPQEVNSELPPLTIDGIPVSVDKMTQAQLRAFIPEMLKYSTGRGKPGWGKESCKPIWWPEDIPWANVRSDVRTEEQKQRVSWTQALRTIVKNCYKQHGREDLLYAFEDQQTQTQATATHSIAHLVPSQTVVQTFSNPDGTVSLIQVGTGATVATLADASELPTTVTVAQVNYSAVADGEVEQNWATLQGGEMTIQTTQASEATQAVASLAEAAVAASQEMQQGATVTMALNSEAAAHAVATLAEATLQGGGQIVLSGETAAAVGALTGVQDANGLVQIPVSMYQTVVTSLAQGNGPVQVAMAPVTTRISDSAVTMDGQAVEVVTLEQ

In experiment [15] the target is Bile acid receptor (Homo sapiens) (UniProt Q96RI1). The experiment in a line: ATG_FXR_TRANS: Attagene TRANS-FACTORIAL HepG2 Assay for Farnesoid X Receptor (FXR) (AID 2282979; active = hit-call score of the fitted dose curve at least 0.9, where 1 is the maximum;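 also: hits raise reporter mRNA above DMSO so AC50 marks FXR activation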). Particulars: HepG2 Attagene TRANS FXR-GAL4 reporter transcription. The method, boiled down:
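HepG2 cells were transiently transfected with GAL4-UAS reporters driven by chimeric NR-Gal4 proteins and dosed for 24 h. Reporter mRNA was quantified by RT-PCR, fluorescent labelling, HpaI digestion and capillary electrophoresis, with gain of signal scored versus DMSO.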

The target of experiment [16] is Oxysterols receptor LXR-alpha (Homo sapiens) (UniProt Q13133). Briefly: ATG_LXRa_TRANS: Attagene TRANS-FACTORIAL HepG2 Assay for human Liver X Receptor alpha (LXRa) (AID 2282980; active = hit-call score of the fitted dose curve at least 0.9, where 1 is the maximum). The conditions noted are these: HepG2 Attagene TRANS reporter, LXRa transactivation. The method, boiled down:
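HepG2 cells transiently transfected with GAL4-UAS reporter units for chimeric NR-Gal4 proteins, exposed to chemicals for 24 h. Reporter mRNA quantified by RT-PCR and capillary electrophoresis; gain of signal fitted relative to DMSO.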

The target in experiment [17] is Oxysterols receptor LXR-beta (Homo sapiens) (UniProt P55055). The experiment in a line: ATG_LXRb_TRANS: Attagene TRANS-FACTORIAL HepG2 Assay for human Liver X Receptor beta (LXRb) (AID 2282981; active = hit-call score of the fitted dose curve at least 0.9, where 1 is the maximum). Particulars: HepG2 Attagene TRANS GAL4-LXRb reporter, mRNA. The method, boiled down: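 Cells: HepG2, transiently transfected with GAL4-UAS reporter units plus LXRb-Gal4 fusion. Treatment: 24 h. Detection: reporter mRNA by RT-PCR, 6-FAM labelling, HpaI digestion, capillary electrophoresis.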
Chain of Oxysterols receptor LXR-beta (Homo sapiens) (P55055 whole entry, looked up, the tested form may be a part): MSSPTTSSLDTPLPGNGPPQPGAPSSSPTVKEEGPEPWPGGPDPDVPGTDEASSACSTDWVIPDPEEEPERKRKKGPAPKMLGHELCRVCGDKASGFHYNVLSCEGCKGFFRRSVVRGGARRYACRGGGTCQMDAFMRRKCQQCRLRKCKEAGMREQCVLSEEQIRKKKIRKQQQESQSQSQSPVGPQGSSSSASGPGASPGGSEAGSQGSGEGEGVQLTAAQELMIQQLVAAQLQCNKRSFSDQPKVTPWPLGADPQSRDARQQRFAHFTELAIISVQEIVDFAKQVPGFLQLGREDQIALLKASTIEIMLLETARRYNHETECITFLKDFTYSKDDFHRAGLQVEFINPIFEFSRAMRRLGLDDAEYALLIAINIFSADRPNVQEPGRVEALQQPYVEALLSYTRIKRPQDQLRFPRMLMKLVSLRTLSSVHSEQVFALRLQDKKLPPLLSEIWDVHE

The target of experiment [18] is Steroid hormone receptor ERR1 (Homo sapiens) (UniProt P11474). The experiment in a line: ATG_ERRa_TRANS: Attagene TRANS-FACTORIAL HepG2 Assay for human Estrogen-Related Receptor alpha (ERRa) (AID 2282971; active = hit-call score of the fitted dose curve at least 0.9, where 1 is the maximum). Particulars: HepG2 Attagene TRANS reporter, ERRa transactivation. The method, boiled down: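 HepG2 cells transiently transfected with GAL4-UAS reporter units and chimeric NR-Gal4 constructs; after 24 hour compound incubation, reporter mRNA quantified by RT-PCR, fluorescent labelling and capillary electrophoresis, gain of signal versus DMSO.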
Chain of Steroid hormone receptor ERR1 (Homo sapiens) (P11474 whole entry, looked up, the tested form may be a part): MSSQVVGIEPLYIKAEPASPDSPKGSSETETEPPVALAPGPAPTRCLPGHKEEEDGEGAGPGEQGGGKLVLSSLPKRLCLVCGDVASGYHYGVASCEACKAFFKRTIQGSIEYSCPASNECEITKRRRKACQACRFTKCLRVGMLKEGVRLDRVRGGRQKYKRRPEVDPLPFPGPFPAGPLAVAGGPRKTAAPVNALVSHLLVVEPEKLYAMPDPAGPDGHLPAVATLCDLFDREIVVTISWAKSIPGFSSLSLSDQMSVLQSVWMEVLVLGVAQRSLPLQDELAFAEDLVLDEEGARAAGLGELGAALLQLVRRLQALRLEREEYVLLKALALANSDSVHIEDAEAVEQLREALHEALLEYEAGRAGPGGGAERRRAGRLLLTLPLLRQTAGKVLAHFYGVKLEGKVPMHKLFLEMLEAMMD

Experiment [19] addresses Estrogen-related receptor gamma (Homo sapiens) (UniProt P62508). The experiment in a line: ATG_ERRg_TRANS: Attagene TRANS-FACTORIAL HepG2 Assay for human Estrogen-Related Receptor gamma (ERRg) (AID 2282977; active = hit-call score of the fitted dose curve at least 0.9, where 1 is the maximum;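 also: hits increase reporter signal over DMSO so potencies reflect activators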). The conditions noted are these: HepG2 Attagene TRANS reporter, ERRg transactivation. The method, boiled down: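 HepG2 cells transiently transfected with multiplexed GAL4-UAS reporter units and chimeric NR-Gal4 constructs were exposed to test chemicals for 24 h. Reporter mRNA was measured by RT-PCR, 6-FAM primer extension, HpaI digestion and capillary electrophoresis; gain-of-signal versus DMSO.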

Records with an inconclusive call do not appear. Active and inactive are the calls of the source. The calls were made as follows, unless noted: active = hit-call score of the fitted dose curve at least 0.9, where 1 is the maximum; inactive = score below 0.9.

Chain of Oxysterols receptor LXR-alpha (Homo sapiens) (Q13133 whole entry, looked up, the tested form may be a part): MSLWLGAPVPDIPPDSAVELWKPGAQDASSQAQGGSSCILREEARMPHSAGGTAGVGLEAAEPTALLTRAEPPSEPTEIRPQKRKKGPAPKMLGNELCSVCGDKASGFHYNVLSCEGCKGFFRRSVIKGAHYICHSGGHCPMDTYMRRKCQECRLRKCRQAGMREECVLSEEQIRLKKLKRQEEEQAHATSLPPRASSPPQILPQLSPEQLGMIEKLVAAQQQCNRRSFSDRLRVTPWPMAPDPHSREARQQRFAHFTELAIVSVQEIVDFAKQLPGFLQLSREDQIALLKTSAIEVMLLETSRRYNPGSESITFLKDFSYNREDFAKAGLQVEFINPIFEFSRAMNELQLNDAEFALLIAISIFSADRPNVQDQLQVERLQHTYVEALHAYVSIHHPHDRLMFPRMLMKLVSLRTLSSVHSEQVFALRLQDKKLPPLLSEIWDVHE
Chain of Transcriptional activator Myb (Homo sapiens) (P10242 whole entry, looked up): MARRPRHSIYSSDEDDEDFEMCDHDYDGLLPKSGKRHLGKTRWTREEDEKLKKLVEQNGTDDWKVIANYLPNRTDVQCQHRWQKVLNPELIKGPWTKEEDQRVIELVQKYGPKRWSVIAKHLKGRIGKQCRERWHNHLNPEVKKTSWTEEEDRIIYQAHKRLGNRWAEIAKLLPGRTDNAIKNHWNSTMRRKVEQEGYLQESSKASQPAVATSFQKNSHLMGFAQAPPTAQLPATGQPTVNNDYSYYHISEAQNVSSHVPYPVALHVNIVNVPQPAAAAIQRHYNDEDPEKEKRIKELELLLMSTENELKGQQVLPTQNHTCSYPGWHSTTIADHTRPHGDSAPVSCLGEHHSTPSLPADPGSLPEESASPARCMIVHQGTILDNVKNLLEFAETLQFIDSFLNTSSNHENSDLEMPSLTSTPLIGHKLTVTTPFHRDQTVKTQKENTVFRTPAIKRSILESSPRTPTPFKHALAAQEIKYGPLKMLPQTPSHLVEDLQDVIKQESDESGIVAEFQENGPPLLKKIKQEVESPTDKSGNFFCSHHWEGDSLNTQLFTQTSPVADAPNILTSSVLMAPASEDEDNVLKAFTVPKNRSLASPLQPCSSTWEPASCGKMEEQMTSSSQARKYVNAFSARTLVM
Chain of Bile acid receptor (Homo sapiens) (Q96RI1 whole entry, looked up, the tested form may be a part): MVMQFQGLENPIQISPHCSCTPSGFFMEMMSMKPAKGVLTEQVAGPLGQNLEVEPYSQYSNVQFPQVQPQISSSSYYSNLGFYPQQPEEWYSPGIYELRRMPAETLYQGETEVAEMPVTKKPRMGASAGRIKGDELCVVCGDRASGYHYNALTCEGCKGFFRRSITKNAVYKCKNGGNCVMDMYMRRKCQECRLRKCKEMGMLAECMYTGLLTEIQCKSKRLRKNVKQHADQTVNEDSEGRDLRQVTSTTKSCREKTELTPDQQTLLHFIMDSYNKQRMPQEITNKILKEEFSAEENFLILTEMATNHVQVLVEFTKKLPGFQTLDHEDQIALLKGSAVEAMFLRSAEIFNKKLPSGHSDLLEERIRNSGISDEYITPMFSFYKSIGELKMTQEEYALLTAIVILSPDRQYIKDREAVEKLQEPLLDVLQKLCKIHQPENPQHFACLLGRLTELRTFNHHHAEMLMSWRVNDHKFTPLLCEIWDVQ
Chain of Estrogen receptor (Homo sapiens) (P03372 whole entry, looked up, the tested form may be a part): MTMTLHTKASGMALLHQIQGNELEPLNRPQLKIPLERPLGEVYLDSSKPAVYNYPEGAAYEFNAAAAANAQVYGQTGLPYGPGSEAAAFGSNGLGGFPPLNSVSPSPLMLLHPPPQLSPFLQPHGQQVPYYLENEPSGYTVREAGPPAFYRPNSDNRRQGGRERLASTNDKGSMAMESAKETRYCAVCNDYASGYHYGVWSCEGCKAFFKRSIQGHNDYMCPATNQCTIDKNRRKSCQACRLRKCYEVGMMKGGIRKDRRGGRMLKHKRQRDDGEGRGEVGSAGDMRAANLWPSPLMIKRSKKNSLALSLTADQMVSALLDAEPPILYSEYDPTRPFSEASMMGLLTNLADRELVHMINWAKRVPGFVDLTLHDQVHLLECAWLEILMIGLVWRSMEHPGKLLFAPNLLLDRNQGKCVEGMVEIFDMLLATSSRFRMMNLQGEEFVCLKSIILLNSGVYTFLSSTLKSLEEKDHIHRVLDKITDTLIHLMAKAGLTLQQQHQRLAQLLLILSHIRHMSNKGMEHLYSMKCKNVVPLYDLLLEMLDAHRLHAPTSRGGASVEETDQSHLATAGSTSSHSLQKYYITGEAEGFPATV

As to `CCC(=O)O`, the molecule was called inactive in experiment [1], in experiment [2], in experiment [3], in experiment [4], in experiment [5] and in experiment [6]. The molecule was classed as inactive in experiment [7], in [8], in experiment [9], in [10], in experiment [11] and in [12]. For the same molecule, the molecule was called inactive in experiment [13] and in experiment [14].
On to `CCCCCCCC(OC)OC`, for which the call in [1], in experiment [2], in experiment [3], in experiment [4], in experiment [5] and in experiment [8] was inactive. For the same molecule, the molecule was called inactive in [15], in [10], in experiment [12], in experiment [13] and in experiment [14].
As to `C[C@]12CC[C@@H]3c4ccc(O)cc4CC[C@H]3[C@@H]1CC[C@@H]2OC(=O)CCC1CCCC1`, the molecule was classed as inactive in experiment [1], in [2], in experiment [3], in [5], in experiment [8] and in [16]. Moreover, the outcome in experiment [17], in experiment [10], in experiment [13] and in experiment [14] was inactive. Also, the AC50 (in general, the concentration at which the activity in the assay is half-maximal) in experiment [4] is 0.0823 µM (active).
Regarding `Oc1ccc(Cc2ccccc2O)cc1`, the result in experiment [1], in experiment [2], in [5], in experiment [6], in [8] and in experiment [15] was inactive. The call in [17], in experiment [9], in experiment [11], in experiment [12], in experiment [13] and in [14] was inactive. The AC50 in experiment [3] is 64.5 µM (active); in experiment [4] it was 3.65 µM (active).
Take `CCCCCCOC(=O)c1ccc(O)cc1`: the result in experiment [1], in experiment [18], in [6], in experiment [15], in experiment [16] and in [17] was inactive. The outcome in experiment [9], in [10], in [11] and in experiment [13] was inactive. Moreover, the AC50 in [2] is 50.8 µM (active); in [3], 49.9 µM (active); in experiment [4], 3.24 µM (active); in experiment [12] it was 51.4 µM (active); in [14], 58.5 µM (active).
As for `CCOC(=O)c1nc(C(Cl)(Cl)Cl)n(-c2ccc(Cl)cc2Cl)n1`, the AC50 in [1] is 118 µM (active); in experiment [2], 27.8 µM (active); in experiment [4] it was 25.7 µM (active); in experiment [5] it was 178 µM (active); in [11], 100 µM (active). Besides, the molecule was classed as inactive in experiment [3], in experiment [7], in experiment [15], in [13] and in experiment [14].
Regarding `CC(C)(c1ccc(Oc2ccc(N)cc2)cc1)c1ccc(Oc2ccc(N)cc2)cc1`, the outcome in experiment [1], in experiment [2], in experiment [4], in experiment [5], in experiment [7] and in experiment [17] was inactive. In addition, the molecule was called inactive in experiment [9], in experiment [11], in [13] and in experiment [14]. In addition, the AC50 was 3.6 µM (active) in experiment [3] and 3.21 µM (active) in experiment [16].
On to `CCOC=O`, for which the outcome in experiment [1], in [2], in experiment [3], in experiment [5], in [7] and in experiment [19] was inactive. Also, the molecule was called inactive in experiment [8], in [9], in experiment [10], in experiment [13] and in experiment [14]. Also, the AC50 in [4] is 59.7 µM (active).
